# Assay results reported in paper PMC4336329 (PLoS ONE, 2015).
# The campaign covered roughly 310,000 compounds. About 14,000 (4.5%) showed an effect of 50% or more. Effects have a minus sign here. Shown is part of a subset that was picked to be rich in strong results.
# Target: human ether-à-go-go-related gene (hERG) potassium channel (human, UniProt Q12809)
# Assay: primary screen, population patch clamp on CHO cells stably expressing hERG; higher = less effect of the substance
# 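Also: peak tail current of the secondary pulse compared with the same well before compound.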
# Chain of human ether-à-go-go-related gene (hERG) potassium channel (Q12809 whole entry, looked up): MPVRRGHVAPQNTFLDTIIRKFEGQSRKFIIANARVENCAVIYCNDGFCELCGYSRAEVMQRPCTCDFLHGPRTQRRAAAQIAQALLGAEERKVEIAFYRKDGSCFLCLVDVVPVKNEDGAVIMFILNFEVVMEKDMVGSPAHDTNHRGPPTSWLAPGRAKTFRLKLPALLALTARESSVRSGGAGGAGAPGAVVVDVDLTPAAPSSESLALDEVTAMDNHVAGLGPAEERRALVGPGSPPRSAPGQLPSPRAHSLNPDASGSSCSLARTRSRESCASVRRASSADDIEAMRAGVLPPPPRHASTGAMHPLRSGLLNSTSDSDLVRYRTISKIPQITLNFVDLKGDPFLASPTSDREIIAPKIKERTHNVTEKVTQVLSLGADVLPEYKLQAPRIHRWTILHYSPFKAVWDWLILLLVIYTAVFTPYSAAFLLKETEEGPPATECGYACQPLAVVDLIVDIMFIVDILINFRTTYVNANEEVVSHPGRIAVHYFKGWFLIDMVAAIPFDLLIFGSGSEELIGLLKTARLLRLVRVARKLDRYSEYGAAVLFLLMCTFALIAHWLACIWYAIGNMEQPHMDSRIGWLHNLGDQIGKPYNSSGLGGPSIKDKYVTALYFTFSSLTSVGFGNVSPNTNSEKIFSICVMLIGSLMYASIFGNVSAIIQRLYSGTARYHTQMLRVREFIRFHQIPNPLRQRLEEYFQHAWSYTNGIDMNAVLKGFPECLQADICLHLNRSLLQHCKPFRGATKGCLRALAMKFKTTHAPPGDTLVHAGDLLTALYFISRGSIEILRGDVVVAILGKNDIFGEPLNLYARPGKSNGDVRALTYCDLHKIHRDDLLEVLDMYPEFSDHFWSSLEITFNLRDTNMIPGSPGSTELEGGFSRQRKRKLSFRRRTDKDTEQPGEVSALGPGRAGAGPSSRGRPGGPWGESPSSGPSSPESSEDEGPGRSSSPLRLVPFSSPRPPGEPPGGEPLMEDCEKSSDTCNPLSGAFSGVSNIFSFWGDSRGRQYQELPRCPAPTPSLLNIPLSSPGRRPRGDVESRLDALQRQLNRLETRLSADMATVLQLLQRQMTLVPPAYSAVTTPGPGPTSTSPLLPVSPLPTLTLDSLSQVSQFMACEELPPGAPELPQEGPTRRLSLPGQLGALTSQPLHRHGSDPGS
row,Compound,"hERG current change (%, negative = inhibition) at 10uM"
1,CN(C(=O)Cn1nnc(-c2ccc(F)cc2)n1)C1CCS(=O)(=O)C1 (stereo not shown),-2.38%
2,O=C(O)CCC(=O)N1CCN(c2nc(-c3ccccc3)c3cc(Br)ccc3n2)CC1,3.79%
3,CCOc1ccc(Br)cc1S(=O)(=O)Nc1ccccc1N1CCOCC1,-15.8%
4,CCN1CCN(c2ncnc3scc(-c4ccc(C)cc4)c23)CC1,-22.5%
5,CN1CCN(CCNC(=O)Cn2c(=O)c3cccn3c3ccc(F)cc32)CC1,14.1%
6,Cc1oc(-c2cccc(C(F)(F)F)c2)nc1CN1CCN(c2ccccn2)CC1,-52.5%
7,c1cncc(C2Nc3ccccc3-c3nc4ccccc4n32)c1 (stereo not shown),-5.58%
8,CCCCCCCNC(=O)C1(CC2CC(c3ccc(Cl)cc3)=NO2)CCN(C(=O)CCCCCBr)CC1 (stereo not shown),-79%
9,CC1CC(C)CN(Cc2nc(N)nc(Nc3ccc4ccccc4c3)n2)C1 (stereo not shown),-79%
10,Cc1cccc(C(=O)OCC(=O)NC(=O)Cc2ccccc2)c1O,13.8%
11,O=C(O)C(=O)O.OC(CNCCc1ccc(Cl)cc1Cl)COc1ccccc1 (stereo not shown),-25.7%
12,O=C(c1cc2ncc(CCCl)cn2n1)N1CCCCCC1,8.53%
13,CCOc1ccccc1NC(=O)CC1NCCNC1=O (stereo not shown),-8.89%
14,O=C(CCC(=O)Nc1ccccc1)N/N=C/C=C/c1ccccc1,32.1%
15,CCOC(=O)c1[nH]c2ccc(F)cc2c1NC(=O)CCN1CCOCC1,3.03%
16,COc1ccc(CNCc2ccc3ccccc3c2)c(OC)c1.O=C(O)C(=O)O,-68.3%
17,CCC(C)(C)NC(=O)c1cc(S(=O)(=O)N2CCCCC2)ccc1N1CCOCC1,-13.4%
18,COc1cc(CNC(C)c2ccccc2)cc(Cl)c1OCC(=O)Nc1ccccc1.Cl (stereo not shown),9.86%
19,COc1ccc(C(=O)C2CCCN(Cc3cnc(C)s3)C2)cc1OC (stereo not shown),-5.12%
20,COCCCN(C(=S)Nc1cc(C)cc(C)c1)C(C)c1ccncc1 (stereo not shown),-41%
21,Cc1[nH]nc2c1C1(CCC3(CC1)OCCO3)C(C#N)=C(N)O2,-0.214%
22,O=C(c1ccoc1)N1CCCC(N2CCN(c3ccc(F)cc3)CC2)C1 (stereo not shown),-48.1%

row,Compound,"hERG current change (%, negative = inhibition) at 10uM"
1,CN1CCN(C(=O)c2ccc3c(c2)N(C)C(=O)/C(=C/c2cccc(Cl)c2)S3)CC1,-55.1%
2,CN(C(=O)c1ccccc1C(=O)OCC(=O)Nc1ccc(OC(F)F)cc1)c1ccccc1,-54%
3,CSc1ccccc1OCc1cc(C(=O)N2CCC(Oc3cccnc3)CC2)no1,-37.4%
4,Cc1c(CN(C)Cc2cn(C)nc2-c2ccccc2F)[nH]c2ccccc12,-6.24%
5,CC(Oc1cccnc1[N+](=O)[O-])C(=O)Nc1ccc(Cl)cn1 (stereo not shown),-16.6%
6,CCCCCCn1c(O)c(C=NC2CCN(Cc3ccccc3)CC2)c(=O)[nH]c1=O,-65.7%
7,CCCCN(C)C1CCN(C(=S)Nc2ccc(OC)cc2)CC1,-26%
8,C/C(=N\NC(=O)c1nnn(-c2nonc2N)c1CSc1ccc(C)cc1)c1ccco1,-9.04%
9,CCC(C(=O)NCCc1ccccc1OC)n1nc(C)c2c(C)n(-c3ccccc3)nc2c1=O (stereo not shown),-30%
10,O=C(O)C(=O)O.OCc1ccccc1OCCCN1CCC(Cc2ccccc2)CC1,-75%
11,COc1ccc(-n2nc(C(=O)c3cccs3)cc(-c3nc4ccccc4[nH]3)c2=N)cc1,-4.53%
12,COc1ccc(-c2coc3cc(OC)cc(O)c3c2=O)cc1,24.5%
13,CCc1cc(C(=O)OC)c(NC(=O)CN2CCN(C(=O)C3CCCO3)CC2)s1 (stereo not shown),-47.2%
14,CCOc1ccccc1-c1nc(-c2ccncc2)no1,-15.8%
15,Cc1onc(-c2ccccc2)c1C(=O)NC(C)c1ccc2c(c1)OCO2 (stereo not shown),27.7%
16,O=C1C2C3C=CC(C3)C2C(=O)N1Nc1ccc([N+](=O)[O-])cc1[N+](=O)[O-] (stereo not shown),3.34%
17,C=CCc1cc(OC)ccc1OCCN1CC(C)OC(C)C1.O=C(O)C(=O)O (stereo not shown),-9.85%
18,CCCc1cc(-n2ccnc2)n2c(nc3ccccc32)c1C#N,-29.7%
19,CC(=O)NCCNC(=O)c1cccc(NS(=O)(=O)c2ccc3c(c2)OCCO3)c1,-2.65%
20,C/C(=N\NC(N)=S)C1C2C3CC4C5CC(C42)C1C53 (stereo not shown),-10%
21,Cc1ccsc1C(=O)C1CCCN(Cc2ccccc2O)C1 (stereo not shown),-48.1%
22,CCn1cc(CN2CCc3c([nH]c4ccccc34)C2c2cccc(OC)c2)c(C)n1 (stereo not shown),-57.3%

row,Compound,"hERG current change (%, negative = inhibition) at 10uM"
1,CCCN1CCC(=O)N([C@H](CSc2ccc(OC)cc2)c2ccccc2)CC1,-76.5%
2,CC1C(=O)N(Cc2ccccc2F)c2ccccc2N1C(=O)c1c(F)cccc1F (stereo not shown),-6.04%
3,Cc1ccc(S(=O)(=O)Nc2cccc(C(=O)NCC3CCCO3)c2)cc1F (stereo not shown),2.12%
4,CCOC(=O)C1CCN(c2ncnc3c2cnn3C)CC1,6.3%
5,COc1ccc(C2C(=O)N(C3CCCCC3)CC(=O)N2C2CCCC2)cc1 (stereo not shown),-12.1%
6,CCN(CC)CC#CCC(O)(c1ccccc1)C1CCCC1.Cl (stereo not shown),-11.7%
7,CCCCN(CCCC)C(=O)/C=C/c1cccc([N+](=O)[O-])c1,-68%
8,Cn1c(CN2CCOCC2)nnc1SCC(=O)NC1CCCCC1,17.7%
9,CCOc1ccc(/C=C2/Sc3ccc(C(=O)N4CCN(C(=O)c5ccco5)CC4)cc3N(C)C2=O)cc1OC,-53.9%
10,COc1ccccc1-n1nnnc1SCc1cc2c(cc1Br)OCO2,-9.95%
11,COc1cccc(-c2nn(C)c3sc(C(=O)NCCCN(C)Cc4ccccc4)cc23)c1,-52.2%
12,C#Cc1ccc([C@H]2C=C(C(=O)N3CCN(Cc4ccccc4)CC3)O[C@@H](OCc3ccc(CO)cc3)C2)cc1,-13.3%
13,Oc1ccc(CN2CCN(Cc3ccccc3)CC2)c2cccnc12,-13.9%
14,Cc1ccc(CSc2nc3ccccc3c(=O)n2Cc2ccco2)cc1,8.42%
15,CC(C)=CC(=O)N1CCCC(N2CCN(c3ccc(F)cc3)CC2)C1 (stereo not shown),-0.816%
16,CCCn1cnc2cc(NCc3cccc(OC)c3)ccc21,-67.2%
17,O=C(NCC(c1ccco1)N1CCCC1)c1cn(Cc2ccccc2)nc1-c1ccccc1 (stereo not shown),-58.5%
18,O=C(NCc1ccc(F)cc1)c1cccc2c1C(=O)N(Cc1cccnc1)C2,-61.8%
19,Cc1noc2ncnc(N3CCCC3)c12,5.93%
20,N#Cc1ccc(OCC(=O)NCCN2CCOCC2)cc1,-11.7%
21,CCC(=O)C1CCCN(C(=O)CCc2nnc(-c3ccc4c(c3)OCO4)o2)C1 (stereo not shown),-8.82%
22,COc1cc(CNCc2ccccn2)ccc1OCC(=O)NC1CCCCC1.Cl,-14.5%

row,Compound,"hERG current change (%, negative = inhibition) at 10uM"
1,C/C=C(/C)C(=O)O[C@@H]1c2cc3c(c(OC)c2-c2c(cc(OC)c(OC)c2OC)[C@@H](OC(C)=O)[C@@H](C)[C@H]1C)OCO3,4.78%
2,O=C(NCC(=O)N(c1ccccc1)C(C(=O)NC1CCCCC1)c1ccncc1)c1ccco1 (stereo not shown),5.92%
3,Cc1ccccc1NC(=S)N(CCCN1CCC(C)CC1)Cc1ccco1,-47.9%
4,O=C(CN1CCN(S(=O)(=O)c2ccc(Br)cc2)CC1)N/N=C/c1cccs1,-58.4%
5,CSc1ccc(/C=N/Nc2ccc(Cl)c(C(=O)O)c2)cc1,6.73%
6,COc1cc(CNC2CCCC2)cc(Cl)c1OCc1ccccc1Cl.Cl,-30%
7,Cc1cc(C)c2c(N)c3ccccc3nc2n1,-53.9%
8,Cc1ccc(C2=NN(C(=O)CSc3nnnn3C)C(c3ccco3)C2)cc1 (stereo not shown),17.1%
9,CCOC(=O)c1c(-c2ccccc2)oc2ccc(OC)cc12,1.46%
10,Fc1cnc(N/N=C/c2ccc(-c3ccc(Br)cc3)o2)nc1N1CCOCC1,-15.8%
11,Cc1cccc(N(CC(O)CN2CCOCC2)S(=O)(=O)c2ccccc2)c1 (stereo not shown),-1.7%
12,O=C(CN1CCCC1)Nc1ccc(F)cc1,23.3%
13,COc1ccc(-c2cc3c(=O)n(CC(=O)NCCCN4CCC(Cc5ccccc5)CC4)ncn3n2)cc1,-72.4%
14,CCC(=O)N=c1sc2c(OC)ccc(OC)c2n1C,11%
15,CCOc1ccccc1Nc1nnc(SC(C)C(=O)Nc2nc(-c3ccccc3)cs2)s1 (stereo not shown),1.46%
16,CCOC(=O)c1cccc(P(=O)(C(C)(C)C)C(C)(C)C)c1,17.1%
17,Cc1ccc2sc(N(CCCN(C)C)C(=O)CCS(=O)(=O)c3ccccc3)nc2c1C,-6.04%
18,Cc1nc2cc(NC(=O)NCc3ccco3)ccc2o1,9.7%
19,O=C(CSc1nnc(NC(=O)c2cccc(Cl)c2)s1)NCC1CCCO1 (stereo not shown),20%
20,O=C(O)c1ccccc1C(=O)NCC(O)COc1ccc(Cl)cc1 (stereo not shown),2.34%
21,CC1CN(C(C)C)C(C)CC1OC(=O)c1ccccc1 (stereo not shown),15.7%
22,CC(C(=O)N1CCOCC1)N1C(=O)c2cccc3cccc(c23)C1=O (stereo not shown),16.6%
